Bioassay records (PubChem)
This is a sample that favours compounds with a hit; in the whole collection about 2.7% have one here.
ANO1 block: blocks the mouse calcium-activated chloride channel TMEM16A. Q8BHY3. HEK293 TMEM16A/YFP iodide influx fluorescence, ionomycin. normalized B-score (activity score, 25-100; higher = stronger inhibition) at 10 µM. 310,000 compounds, 1.2% hits. AID 588511;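 active = ratio plate-corrected score three or more library SD toward inhibition, starting fluorescence score within five deviations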;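 note: score derived from kinetic fluorescence span divided by baseline fluorescence per well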
PP5 inh: blocks human protein phosphatase 5 activity. P53041. purified PP5c, OMFP substrate fluorescence. inhibition, % at 6.7 µM. 320,000 compounds, 0.18% hits;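 active = inhibition above the campaign's mean inhibition across all tested compounds plus 3 SD, cut at about 9.5% in these data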;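 note: 0% = DMSO only and 100% = 100 µM cantharidin control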
PP1 counter: counter-screen for PP5 inhibitors: inhibitors of human PP1-alpha | P62136 | 320,000 compounds, 0.9% hits | AID 2235 | purified PP1alpha, OMFP fluorescence | inhibition, % at 6.7 µM;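 active = inhibition above the mean inhibition of all tested compounds plus 3 SD, computed separately for each screening campaign, cut at about 15% in these data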
PREPL inh: inhibitors of human prolyl oligopeptidase-like enzyme PREPL. recombinant PREPL, fluorescence polarization activity-based probe. 320,000 compounds, 0.68% hits. inhibition, % at 5.96 µM. Q4J6C6; in the data active = inhibition above about 43%;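 note: 0% = enzyme with DMSO and 100% = wells lacking enzyme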
Target sequence (Q4J6C6 whole entry, looked up): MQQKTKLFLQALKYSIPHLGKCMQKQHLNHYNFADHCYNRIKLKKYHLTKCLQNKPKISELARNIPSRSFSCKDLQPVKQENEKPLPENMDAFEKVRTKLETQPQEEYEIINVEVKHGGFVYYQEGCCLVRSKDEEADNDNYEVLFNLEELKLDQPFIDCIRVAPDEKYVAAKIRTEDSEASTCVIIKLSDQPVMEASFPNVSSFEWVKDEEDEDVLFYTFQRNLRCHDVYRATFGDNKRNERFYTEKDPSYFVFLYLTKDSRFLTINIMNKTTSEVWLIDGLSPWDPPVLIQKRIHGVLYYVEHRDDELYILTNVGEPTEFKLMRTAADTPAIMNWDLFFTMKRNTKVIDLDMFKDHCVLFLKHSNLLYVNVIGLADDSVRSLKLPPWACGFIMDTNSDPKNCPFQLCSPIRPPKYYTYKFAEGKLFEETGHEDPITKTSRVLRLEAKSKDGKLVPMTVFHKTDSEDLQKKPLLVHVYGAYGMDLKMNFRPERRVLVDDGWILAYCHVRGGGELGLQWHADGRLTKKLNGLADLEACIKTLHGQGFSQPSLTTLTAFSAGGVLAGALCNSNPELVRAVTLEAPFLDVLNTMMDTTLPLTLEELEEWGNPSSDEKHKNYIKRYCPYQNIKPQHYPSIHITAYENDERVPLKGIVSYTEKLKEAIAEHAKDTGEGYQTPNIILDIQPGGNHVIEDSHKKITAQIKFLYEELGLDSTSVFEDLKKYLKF
DNA FID counter: counter-screen for HCV NS3 helicase inhibitors: DNA intercalator displacement. AID 1845. DNA fluorescent intercalator displacement, fluorescence. inhibition, % at 7.9 µM. 290,000 compounds, 0.17% hits; in the data active = inhibition above about 37%;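 note: 0% = vehicle and 100% = reference compound; higher means more ethidium bromide displaced from hairpin DNA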
TMEM16A act: activates or potentiates the mouse TMEM16A chloride channel; HEK293 TMEM16A/YFP-H148Q/I152L, iodide quench fluorescence; stronger effect = lower value; B-score at 10 µM; 340,000 compounds, 0.3% hits; AID 623877;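 active = fluorescence-ratio B-score plate-corrected deviation score at least 3 library SD below zero, with starting fluorescence score within 5 deviations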;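 note: channel opened by trigger with iodide after compound preincubation; score built on the fluorescence ratio of max minus min over baseline; more negative score means more quench and so TMEM16A activation or potentiation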
* marks the source's active call; other numbers are inactive results; i = inactive; . = no result shown.

SMILES	ANO1 block	PP5 inh	PP1 counter	PREPL inh	DNA FID counter	TMEM16A act
Cc1ccc(C(=O)N2CCCC(C(=O)c3ccc(Cl)cc3C)C2)cn1 (stereo unspecified)	i	1.4	-3.3	10.4	-36.9	i
O=S(=O)(c1ccccc1F)N1CCN(c2nc(-c3cccnc3)nc3ccccc23)CC1	.	2.6	7.0	-30.1	.	i
Cc1c(S(=O)(=O)Nc2cccc3ccccc23)c(=O)n(C)c(=O)n1C	i	1.8	-3.1	-8.7	.	i
O=c1cc(-c2ccccc2)[nH]n1-c1nc2ccccc2[nH]1	i	0.3	16.7*	-0.8	-0.6	i
Cc1ccc2sc(N(CCCN(C)C)C(=O)c3ccc(S(=O)(=O)N(C)Cc4ccccc4)cc3)nc2c1C	i	4.7	17.0*	14.1	.	i
O=C(CN1CCN(c2ccccn2)CC1)Nc1ccc(Cl)c(C(F)(F)F)c1	i	3.3	4.2	5.7	-1.1	i
CN1c2ccsc2/C(=N/NC(=O)c2c(F)cccc2F)CS1(=O)=O	i	-1.8	0.5	0.2	-5.2	i
Cc1ccc(O)c(C2=NNC(O)(C(F)(F)F)C2)c1 (stereo unspecified)	25*	3.4	-0.9	-11.4	0.3	i
COc1ccc(-c2ccc(-c3noc(-c4ccco4)n3)c(OC)n2)cc1	i	-0.8	16.3*	-8.5	-7.7	i
C=CCN1C(=O)/C(=C\c2ccc(Cl)cc2)N=C1SCC(=O)NCCC	i	-2.0	-0.7	1.8	0.1	-26.8*
Cc1cccc(N(C)C(=O)c2cc(S(=O)(=O)N3CCCC3)cn2C)c1	i	1.3	0.0	-2.7	-24.2	i
Cn1cc[nH]c1=S	.	.	.	.	-4.4	-12.6*
O=C(Nc1ccc(Cl)cc1)[C@@H]1[C@@H]2C(=O)N(c3ccc4ccccc4c3)C(=O)[C@@H]2[C@H]2C=CC=NN21	i	2.1	15.2*	-26.3	-11.1	i
CC1(c2nnc(-c3cccc(Cl)c3)o2)CC(c2cccc([N+](=O)[O-])c2)=NO1 (stereo unspecified)	i	2.1	-1.6	-7.3	-6.9	-27.1*
N#Cc1ccccc1NC(=O)C1SC(=Nc2ccccc2)C(C(=O)Nc2ccc(Cl)cc2)=C1N (stereo unspecified)	i	6.5	9.9	-47.8	1.2	i
C#CCOCCOCCOCCNc1nc(N2CCN(C(=O)CCCCCCCCCCNC(=O)[C@H](CCCCN)n3cc(CCO)nn3)CC2)nc(N2CCN(C(=O)CCCCCCCCCCNC(=O)[C@H](CCCCN)n3cc(CCCC(=O)O)nn3)CC2)n1	i	1.4	0.4	28.4	.	i
Cc1ccc(C)c(S(=O)(=O)N2CCCCC2CCNC(=O)C(=O)NCCc2ccco2)c1 (stereo unspecified)	i	-1.5	2.2	-5.0	.	i
Cc1ccc(C)c(N(CC(=O)N/N=C/c2ccc(-c3ccc([N+](=O)[O-])cc3)o2)S(=O)(=O)c2ccccc2)c1	i	1.9	2.9	7.5	-2.8	i
CS(=O)(=O)NN1C(=O)c2ccccc2NC1c1cccc(O)c1 (stereo unspecified)	i	4.6	4.5	7.5	0.7	i
CCN1/C(=C/C=C/c2oc3ccc4ccccc4c3[n+]2CC)Oc2ccc3ccccc3c21	i	-0.7	48.9*	-61.7	-48.9	.
Cc1ccc(-c2nc3c(c(=O)[nH]c(=O)n3CC(C)C)n2CC(C)C)cc1[N+](=O)[O-]	i	0.1	1.7	21.8	-10.6	-4.57*
Cc1cccc(N(Cc2ccccc2)C(=O)Cc2ccc(S(=O)(=O)N3CCOCC3)s2)c1	i	0.1	16.9*	-0.2	.	i
COc1ccc(C(CCNCc2ccc(OC(C)C)cc2)c2ccccc2OC)cc1 (stereo unspecified)	25*	0.1	11.7	17.9	17.5	i
O=C(Nc1cccc(Cl)c1N1CCCC1)c1ccc(Br)o1	25*	0.4	-2.8	-8.7	1.2	i
O=C(c1[nH]nc2c1CCc1ccccc1-2)N1CCN(Cc2ccc3c(c2)OCO3)CC1	25*	2.2	0.2	8.5	-17.6	i
SMILES	ANO1 block	PP5 inh	PP1 counter	PREPL inh	DNA FID counter	TMEM16A act
CC(NC(=O)C1CCCN(C(=O)c2ccc(Cl)cc2)C1)c1cccc(C(F)(F)F)c1 (stereo unspecified)	.	1.2	-4.0	-11.4	.	i
Brc1ccccc1OCCCCn1cnc2ccccc21	100*	3.0	6.1	-10.3	-11.3	i
COc1cc(NC(=O)c2ccnc(N)c2)cc(C(=O)Nc2cccc(C(F)(F)F)c2)c1	i	1.7	12.9	-1.7	.	i
CC1(c2ccccc2Cl)NC(=O)N(CC(=O)Nc2ccc(N3CCCCC3)cc2)C1=O (stereo unspecified)	i	-1.1	-2.5	-0.4	.	i
COc1ccc(-n2nc(C(=O)NCC(=O)Nc3cccc(Cl)c3)c3ccccc3c2=O)cc1OC	25*	-6.3	-11.2	21.1	-17.1	i
N#CCC(=O)N/N=C\c1ccc(OC/C=C/c2ccccc2)cc1	i	0.6	17.3*	2.4	-21.7	i
CCOc1ccc(NC(=O)CN(C)C(=O)CCCn2c(=O)oc3ccccc32)cc1OCC	i	0.1	-7.2	11.4	.	i
CCN(Cc1cc2ccccc2[nH]c1=O)C(=O)C(C)C	i	0.5	7.7	7.4	2.9	-4.82*
COc1ccc(S(=O)(=O)CC(=O)c2cc3cc(Br)ccc3oc2=O)cc1	i	3.0	13.8	1.4	-25.5	i
CCN1CCN(CCNC(=O)c2ccc(/C=C3/Sc4ccccc4N(Cc4ccccc4C)C3=O)cc2)CC1	.	.	.	.	22.1	i
COc1ccc(CC(=O)Oc2cc(C)[nH]c(=O)c2[N+](=O)[O-])cc1	i	-0.1	-3.8	-4.6	3.7	i
O=[N+]([O-])c1ccc(N2CCN(c3ccc([N+](=O)[O-])cc3CO)CC2)c(CO)c1	i	2.2	-0.3	36.6	-3.3	i
O=C(Cn1c(=O)oc2ccccc21)Nc1ccc(Br)cc1	i	-0.2	-0.9	6.0	1.0	i
O=C(Nn1cnnc1)c1ccc(Cl)cc1	i	9.6*	-0.1	-3.5	1.0	i
COCCn1c(C)cc(C(=O)COC(=O)/C=C/c2c(C)nn(C3CCS(=O)(=O)C3)c2Cl)c1C (stereo unspecified)	i	-0.9	-7.3	-8.9	.	i
Cc1ccccc1-n1c(SCc2c(C)noc2C)nnc1-c1ccncc1	i	1.2	-4.6	-13.3	-24.3	i
CCN(CC)C(=O)CN(c1cc2c(cc1OC)oc1ccccc12)S(=O)(=O)c1ccccc1	100*	4.8	1.2	-4.9	-9.3	i
Cc1oc(-c2ccc(F)cc2)cc1-c1nn2c(-c3ccco3)nnc2s1	.	.	.	.	-8.0	.
O=C(c1cc(-c2ccc(Cl)cc2)n(-c2ccc(Cl)c(Cl)c2)n1)N1CCOCC1	i	1.1	-0.7	1.8	-2.4	i
Cc1nnc(SCC(=O)N2CCN(S(=O)(=O)c3ccc(Cl)cc3)CC2)n(N)c1=O	i	-0.5	1.4	5.9	-8.2	-16.6*
COC(=O)c1c(NC(=O)c2ccccc2)sc2c1CC(C)(C)NC2(C)C	i	0.2	-4.2	-7.4	13.1	i
